Shown are actives, neighbours in structure and some others; about 7.3% of the full set was active somewhere.
FLuc modulator = qHTS profiling assay for firefly luciferase inhibitor/activator using purifed enzyme and Km concentrations of substrates (counterscreen for miR-21 project); Potency, µM (highest dose often 57.5 µM), for inactives: at the highest dose activity change, negative = inhibition, actives largely listed as inhibitors; purified FLuc, Km substrates, luminescence inhibition; Luciferin 4-monooxygenase (Photinus pyralis), P08659; 360,000 tested, 6.9% active;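 note: plate controls were vehicle for no effect and reference inhibitor for full effect; nearly all actives have a fitted effect of over 55% in size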
Target sequence (P08659 whole entry, looked up): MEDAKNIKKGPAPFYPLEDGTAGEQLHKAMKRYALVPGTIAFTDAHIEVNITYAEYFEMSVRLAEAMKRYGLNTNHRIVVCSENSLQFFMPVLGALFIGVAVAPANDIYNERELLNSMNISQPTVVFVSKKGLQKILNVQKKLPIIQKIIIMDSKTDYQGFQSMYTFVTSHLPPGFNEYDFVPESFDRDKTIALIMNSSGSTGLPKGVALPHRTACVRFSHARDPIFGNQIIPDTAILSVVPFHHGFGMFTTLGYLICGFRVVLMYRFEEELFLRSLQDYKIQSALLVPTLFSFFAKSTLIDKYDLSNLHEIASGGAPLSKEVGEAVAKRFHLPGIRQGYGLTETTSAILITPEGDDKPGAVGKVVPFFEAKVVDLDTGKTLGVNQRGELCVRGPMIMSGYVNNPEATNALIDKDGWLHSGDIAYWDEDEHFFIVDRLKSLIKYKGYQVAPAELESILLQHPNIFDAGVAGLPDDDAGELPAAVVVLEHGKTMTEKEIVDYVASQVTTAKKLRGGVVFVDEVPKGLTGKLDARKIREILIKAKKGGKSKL
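Biochemical qHTS of compounds, final roughly 60 µM downward over six points, against 10 nM purified firefly luciferase using Km concentrations of substrates (10 uM D-luciferin, 10 uM ATP) in Tris acetate pH 7.5 buffer; luminescence output.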
Rab9 prom act = qHTS Assay for Rab9 Promoter Activators | Huh7 Rab9 promoter-luciferase reporter, luminescence, 24 h | Potency, µM (doses to about 9.22 µM), for the others: at the top dose activation, negative = inhibition, hits mostly activators | 320,000 tested, 2.8% active | AID 485297, 2010; note: % of control where 0% means no effect; nearly all actives have a fitted effect of over 60% in size
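Rab9 promoter-driven luciferase in stably transfected Huh7 cells; 1500 cells/well rested 2 h, exposed to compound in DMSO for 24 h at 37 °C, 5% CO2. Luminescence read 10 min after adding luciferase reagent at ambient temperature.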
NPC1 prom act = qHTS Assay for NPC1 Promoter Activators. Huh7 NPC1 promoter luciferase reporter, 24 h. Potency, µM (doses to about 9.22 µM), for inactives: at the highest dose activation, usual class: activators. 320,000 tested, 2.4% active; note: % of control where 0% means no effect; nearly all actives have a fitted effect of over 60% in size
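Huh7 reporter cells (NPC1 promoter driving luciferase) are dosed with compound for 24 h at 37 °C, 5% CO2; luciferase detection reagent is then added and luminescence measured after 10 min at ambient temperature.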
ELG1 genotox = qHTS screen for small molecules that induce genotoxicity in human embryonic kidney (HEK293T) cells expressing luciferase-tagged ELG1; HEK293T ELG1-luciferase reporter, luminescence, 16 h; Potency, µM (top dose mostly 46 µM), for the others: at the top dose activity change, positive = activation, actives largely listed as activators; 330,000 tested, 1.3% active; AID 504466, 2011; note: % of control where 0% means no effect; nearly all actives have a fitted effect of over 60% in size
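HEK293T cells expressing luciferase-tagged ELG1 were exposed to compound or DMSO vehicle for 16 hr at 37 °C and 5% CO2. Luciferase activity was then measured with ONE-Glo after 30 min at room temperature.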
p53 reactivator = qHTS assay for re-activators of p53 using a Luc reporter; 320,000 tested, 0.063% active; Potency, µM (series often up to 92.2 µM), for the others: top-dose activity change, positive = activation, usual class: activators; H1299 p53-A138V BP100-luciferase reporter, luminescence, 24 h; note: % of control where 0% means no effect; nearly all actives have a fitted effect of over 45% in size
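p53-null H1299 cells stably carrying temperature-sensitive p53-A138V and a BP100-luciferase reporter were pinned with compounds (4-point, 1:5 series) and held 24 hrs at 37 deg C. Luminescence was read 10 min after detection reagent.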
SMN2 splice enh = qHTS Assay for Enhancers of SMN2 Splice Variant Expression; HEK293 SMN2-luciferase splicing reporter, luminescence, 30-36 h; Potency, µM (doses to about 46.1 µM), for inactives: at the top dose activity change, positive = activation, hits mostly activators; 210,000 tested, 2.8% active; note: % of control where 0% means no effect; nearly all actives have a fitted effect of over 55% in size
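qHTS luciferase splicing reporter: luminescence rises when SMN2 exon 7 is included in transfected HEK293 cells. Compound exposure lasted 30-36 h at 37C, with 4.5 mM final sodium butyrate as control, followed by a ONE-Glo read.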
The depositor's hits bear a star; ? = inconclusive; / = no result shown; [ ] = dose if it differs, or a comment. Calls come from the whole dose curve; as a rule, active = well fitted curve in the direction sought with a large enough effect; inconclusive = small, poorly fitted or top-dose-only effect, or another doubt; inactive = no such curve, though single readings can be large; an effect the other way counts as inactive or inconclusive. Potency is the fitted concentration of half-maximal effect.

SMILES | FLuc modulator | Rab9 prom act | NPC1 prom act | ELG1 genotox | p53 reactivator | SMN2 splice enh
COc1cccc(-c2nc(SCc3cc(=O)c4cc(Cl)ccc4[nH]3)n[nH]2)c1 | -5% | / | / | / | / | /
COc1ccc(NC(=O)Cn2ccn(-c3ccc(C)c(C)c3)c(=O)c2=O)cc1Cl | -19% | / | / | / | / | /
COc1ccc(NC(=O)c2cccc3ccccc23)cc1 | ? | 18% | 14% | 8% | / | /
Cc1nnc(N2CCN(C(=O)Nc3cc(F)ccc3F)CC2)c2nn(-c3ccc(Cl)cc3)c(C)c12 | -11% | / | / | / | / | /
Nc1nc(N)c(N=Nc2ccc(C(=O)O)c(O)c2)c(N)n1 | / | / | / | / | / | -5%[9.22 µM]
O=C(CSc1nnc(-c2ccc(Br)cc2)o1)Nc1cccc(C(=O)O)c1 | 1% | 2% | -5% | -2% | 2% | /
CC(=O)Nc1ccc2c(c1)OCCO2 | 7% | 8% | -7% | -1% | -3% | -7%
C/C(=N\NC(=O)c1ccc2c(c1)OCO2)c1ccc(C(=O)O)s1 | ? | 1% | 0% | 2% | 10% | /
CCOc1cc(C2Nc3ccccc3C(=O)N2c2ccccc2)c(Br)cc1OCC(=O)O (centres undefined) | 0% | -2% | -2% | 0% | 23% | 14%
O=C(Nc1cccc(-c2ccc(N3CCOCC3)nn2)c1)c1ccc([N+](=O)[O-])cc1 | 2.4µM* | 2.5µM* | 3.5µM* | ? | 9% | /
Cc1c(Cl)cccc1-n1nc(C)c2c(C)cc(=O)n(CC(=O)N3CCCc4ccccc43)c21 | -9% | / | / | / | / | /
C1=Nc2ccccc2CN1c1ccccc1 | 15µM* | ? | ? | ? | ? | 7.9µM*
CCOc1ccc(C2C(=O)N(C3CCCCCC3)CC(=O)N2Cc2ccc(F)cc2)cc1OC (centres undefined) | -5% | / | / | / | / | /
Cc1ccc(N2C(=O)CC(SCC(=O)Nc3ccc(S(N)(=O)=O)cc3)C2=O)cc1 (centres undefined) | 27µM* | ? | ? | ? | 13% | /
Cc1cccc(NC(=O)Nc2ccccn2)c1C | 9.5µM* | 4µM* | ? | 13% | 10% | /
COc1ccc(C2=C(N)c3ccccc3C2=O)cc1 | 11µM* | 4.5µM* | 4.5µM* | 13µM* | ? | ?
Cn1cnc2cc(OC(=O)c3ccccc3)ccc21 | 19µM* | -7% | -2% | 4% | 4% | 20%
CCCSc1ncc(Cl)c(C(=O)Nc2c(C(=O)c3ccc(C)cc3)oc3ccccc23)n1 | 1% | / | / | / | / | 9%
O=C(O)c1ccc(NS(=O)(=O)c2cccc(C(=O)Nc3ccc(Br)cc3)c2)cc1 | -19% | 0% | -3% | -5% | ? | /
Cc1ccccc1Nc1nn2c(=O)c3ccccc3nc2s1 | 2.7µM* | ? | 2.5µM* | ? | 25% | 16µM*
Cn1cc(Cl)c(C(=O)OCC(=O)Nc2nc(-c3ccc(Br)cc3)cs2)n1 | ? | 17% | 14% | -1% | 17% | 16µM*
O=C(CCc1nnc(-c2ccc3c(c2)OCO3)o1)NC(c1cccnc1)C(F)(F)F (centres undefined) | 4% | 0% | 0% | -1% | -1% | /
Cn1c(C(=O)N[C@@H](C(=O)O)c2ccccc2)cc2cc(F)ccc21 | ? | 1% | 0% | -5% | 11% | /
Cc1ccc(-c2nc(CCNC(=O)c3ccc(C)c(C)c3)cs2)cc1 | 24µM* | / | / | / | / | /
Cc1c(C(=O)N2CCCCCC2)c(S(=O)(=O)Nc2cccc(C#N)c2)c(C)n1C | -1% | / | / | / | / | /
SMILES | FLuc modulator | Rab9 prom act | NPC1 prom act | ELG1 genotox | p53 reactivator | SMN2 splice enh
O=C(Nc1ccccc1)N1CCCC2(CCN(C(=O)c3cnccn3)CC2)C1 | / | / | / | / | / | 4%
Fc1ccc(Cc2cn3cc(-c4ccc(Cl)cc4)nc3s2)cc1 | 0.6µM* | / | / | / | / | ?
Cc1ccc(NC(=O)Nc2ccc(F)cc2)cc1Cl | 2.7µM* | ? | ? | 12% | 13% | ?
C[C@H]1Cc2c(-c3ccccc3)nc3c(c2CO1)CN(S(=O)(=O)c1ccc(C#N)cc1)CC3 | / | / | / | / | / | 6%[9.22 µM]
O=C(O)c1ccc(-c2ccc(/C=C3\NC(=O)N(Cc4ccc(Cl)cc4)C3=O)o2)cc1Cl | ? | -2% | -6% | 2% | -4% | 9%
Cc1nn(C)cc1/C=C(/C#N)C(N)=O | -2% | 0% | 0% | 3% | 7% | 16%
CC(=O)Nc1ccc(NC(=O)/C=C/c2ccc3c(c2)OCO3)cc1 | ? | 19% | 13% | 9% | 0% | 9%
CCn1cnc2cc(NCc3ccccc3Cl)ccc21 | 17µM* | ? | ? | ? | 11% | /
Cc1cccc2cc3c(N)c(C(=O)N4CCOCC4)sc3nc12 | 3.8µM* | 0.56µM* | ? | ? | 7% | 11µM*
COc1ccc(C(=O)COC(=O)c2cccnc2SC)cc1 | 3.8µM* | -9% | 4% | 0% | 29% | 3%
O=C(O)c1ccc(/C=C2\COc3ccccc3C2=O)cc1 | 19µM* | -8% | -3% | -5% | ? | /
Cc1ccc2c(c1)c1c(c(=O)n(-c3cccc(Cl)c3)c(=O)n1C)n2C | 0% | / | / | / | / | /
Cc1cc(C(=O)CSc2nc3ccccc3c(=O)[nH]2)c(C)n1C | ? | ? | ? | 14µM* | ? | 35µM*
CCOc1ccc(NC(=O)c2ccc3nc(Cc4ccccc4)oc3c2)cc1 | 0% | / | / | / | / | /
CC(C)CC(=O)Nc1ccc(C(=O)OCc2cc(=O)n3nc(C(C)C)sc3n2)cc1 | -3% | / | / | / | / | /
O=C(Nc1ccncc1)c1cccs1 | 3% | 3% | -1% | -1% | 18% | 14%
CN1CCc2c(sc(NC(=O)C3COc4ccccc4O3)c2C(N)=O)C1 (centres undefined) | -11% | ? | ? | 23µM* | ? | /
Cc1ccc(NC(=S)NC(=O)Cc2ccccc2)c(O)c1 | 15µM* | 3% | 22% | 6% | / | /
CCCOC(=O)c1ccc(NC(=O)c2nc3nc(C)cc(C)n3n2)cc1 | -12% | -2% | 0% | -1% | 1% | -16%
Cc1ccc(-c2nnc(/C=C/c3ccccc3)o2)cc1 | 17µM* | 18% | 22% | ? | ? | 18µM*
Brc1ccc(-c2nnc(-c3cccc(Br)c3)o2)cc1 | 9.5µM* | -34% | 3.2µM* | 19% | 18% | 23%
O=C(/C=C/c1ccc([N+](=O)[O-])cc1)/C=C/c1ccco1 | 4.3µM* | 2% | -5% | 0% | -19% | /

Screens deposited in PubChem BioAssay by National Center for Advancing Translational Sciences (NCATS).
